# Source: PubChem BioAssay (EPA / NIEHS)
# Results filed as inconclusive are left out. Some compounds were tested as several samples or in several runs, with calls that do not always agree. Activity calls are given as the source filed them. How the source made its calls: active means hit-call score of the fitted dose curve at least 0.9, where 1 is the maximum; inconclusive means response in the unintended direction; inactive means score below 0.9.
# Experiments:
# [1] = biological target: bovine Estrogen Receptor (ER), ESR1 (gene 407238) (UniProt P49884); assay: NVS_NR_bER: NovaScreen (NVS) Nuclear Receptor Binding Assay for bovine Estrogen Receptor (ER) (AID 2283345);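 further: actives lower the bound radioligand count which means they displace the ER ligand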
# How it was run: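 Cell-free radioligand binding with bovine uterine membrane extracts, read 18 hours after dosing by scintillation counting. Loss of signal versus DMSO baseline indicates displacement. Primary screen run in duplicate at 25 uM, actives followed in concentration series.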
# NCBI gene 100848466 = assay: NVS_NR_bPR: NovaScreen (NVS) Nuclear Receptor Binding Assay for bovine Progextron Receptor (PR) (AID 2283343);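 on AC50: actives lower bound radioligand signal below DMSO meaning displacement of the label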
# How it was run: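 Steps: bovine uterine membranes were dosed with chemical alongside radioligand, incubated 18 hours, then radiodetected by scintillation counting. Initial testing used 25 uM in duplicate; confirmed actives were rerun as concentration series.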
# [2] = biological target: Estrogen receptor (Homo sapiens) (UniProt P03372); assay: NVS_NR_hER: NovaScreen (NVS) Nuclear Receptor Binding Assay for human Estrogen Receptor (ER) (AID 2283348)
# How it was run: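 Radiodetection of ligand displacement in a lysate-based, cell-free format using MCF7 extracts, read at 18 hours. Duplicate 25 uM primary testing, then concentration series for actives.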
# [3] = test system: guinea pig Histamine Receptor (H2), gene 100729734; assay: NVS_GPCR_gH2: NovaScreen (NVS) G Protein-Coupled Receptor Assay for guinea pig Histamine Receptor (H2) (AID 2283342)
# How it was run: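 Guinea pig striatal membrane preparation with specific radioligand; bound counts measured by filtration and scintillation 1 h post-dosing, DMSO as baseline. Chemicals passing a 25 uM duplicate screen were titrated to a 50 uM maximum.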
# [4] = biological target: Estrogen receptor (Homo sapiens) (UniProt P03372); assay: OT_ER_ERaERa_1440: Odyssey Thera (OT) 24-hour HEK293T Protein-Complementation Assay for Estrogen Receptor-alpha/-alpha Homodimer (AID 2283349);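 further: hits raise fluorescence above DMSO for agonists and antagonists alike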
# How it was run: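 Stably transfected HEK293T; ERα LBD homodimer PCA. 24 h dosing, fluorescence intensity read, gain-of-signal vs DMSO.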
# [5] = biological target: bovine Gamma-Aminobutyric Acid Type A Receptor Agonist (GABAR Agonist), GABRA1 (gene 780973) (UniProt P08219); assay: NVS_LGIC_bGABAR_Agonist: NovaScreen (NVS) Ligand-Gated Ion Channel Assay for bovine Gamma-Aminobutyric Acid Type A Receptor Agonist (GABAR Agonist) (AID 2283338)
# How it was run: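 Radioligand binding to bovine cerebellar membranes in agonist format, read by filter-based scintillation counting after 1 h. Primary screen in duplicate at 25 uM, with actives followed in concentration series. Gain of signal versus DMSO.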
# [6] = biological target: rat Glycine Receptor, Strychnine-sensitive (GlyRStrySens), Glra1 (gene 25674) (UniProt P07727); assay: NVS_LGIC_rGlyRStrySens: NovaScreen (NVS) Ligand-Gated Ion Channel Assay for rat Glycine Receptor, Strychnine-sensitive (GlyRStrySens) (AID 2283341)
# Description: NVS_LGIC_rGlyRStrySens is a biochemical, single-readout assay that uses extracted gene-proteins from Rat spinal cord membranes in a tissue-based cell-free assay. Measurements were taken 1 hour after chemical dosing in a 48-well plate.NVS_LGIC_rGlyRStrySens is one of one assay component(s) measured or calculated from the NVS_LGIC_rGlyRStrySens assay. It is designed to make measurements of radioligand binding, a form of binding reporter, as detected with scintillation counting signals by Filter-based radiodetection technology.Data from the assay component NVS_LGIC_rGlyRStrySens was analyzed into 1 assay endpoint. This assay endpoint, NVS_LGIC_rGlyRStrySens, was analyzed in the positive analysis fitting direction relative to DMSO as the negative control and baseline of activity. Using a type of binding reporter, loss-of-signal activity can be used to understand changes in the binding as they relate to the gene Glra1. Furthermore, this assay endpoint can be referred to as a primary readout, because the performed assay has only produced 1 assay endpoint. To generalize the intended target to other relatable targets, this assay endpoint is annotated to the ion channel intended target family, where the subfamily is ligand-gated ion channel.
# Binding assays used specific radioligands (tritiated, iodinated) with non-radioactive competitive displacement ligands in agonist or antagonist protocols (as indicated) and various reference compounds and inhibitors to titrate specific binding to receptors and transporters. Most enzyme assays (CYPs, kinases, phosphatases, proteases, HDACs) used recombinant protein and specific substrates (fluorescence mostly, some colorimetric and radioactive) and inhibitors, followed by a biochemical separation of substrate and product. All assays for the biochemical HTS were initially run in duplicate at a single concentration (10 uM for CYP450 assays and 25 uM for all others). Assay-chemical combinations meeting a pre-defined threshold (e.g., 30% inhibition and other criteria defined below) were then run in singleton concentration-response format with maximum concentration of 20 uM for CYPs and 50 uM for all others. Each assay was run with positive and negative controls, and concurrent controls on every plate. The follow-up (secondary) screen tested active chemical-pairs in concentration series, as well as a few additional assays not tested in the primary screen, some selected negative inactives, and several cases re-run in the concentration series for confirmatory purposes.
# [7] = biological target: rat Glutamate, MK-801 Agonist Site (GluNMDA_MK801), Grin1 (gene 24408) (UniProt P35439); assay: NVS_LGIC_rGluNMDA_MK801_Agonist: NovaScreen (NVS) Ligand-Gated Ion Channel Assay for rat Glutamate, MK-801 Agonist Site (GluNMDA_MK801) (AID 2283340)
# Description: NVS_LGIC_rGluNMDA_MK801_Agonist is a biochemical, single-readout assay that uses extracted gene-proteins from Rat forebrain membranes in a tissue-based cell-free assay. Measurements were taken 1.5 hours after chemical dosing in a 48-well plate.NVS_LGIC_rGluNMDA_MK801_Agonist is one of one assay component(s) measured or calculated from the NVS_LGIC_rGluNMDA_MK801_Agonist assay. It is designed to make measurements of radioligand binding, a form of binding reporter, as detected with scintillation counting signals by Filter-based radiodetection technology.Data from the assay component NVS_LGIC_rGluNMDA_MK801_Agonist was analyzed into 1 assay endpoint. This assay endpoint, NVS_LGIC_rGluNMDA_MK801_Agonist, was analyzed in the positive analysis fitting direction relative to DMSO as the negative control and baseline of activity. Using a type of binding reporter, gain-of-signal activity can be used to understand changes in the binding as they relate to the gene Grin1. Furthermore, this assay endpoint can be referred to as a primary readout, because the performed assay has only produced 1 assay endpoint. To generalize the intended target to other relatable targets, this assay endpoint is annotated to the ion channel intended target family, where the subfamily is ligand-gated ion channel. […]
# [8] = biological target: human Constitutive Androstane Receptor (CAR), NR1I3 (gene 9970) (UniProt Q14994); assay: NVS_NR_hCAR_Antagonist: NovaScreen (NVS) Nuclear Receptor Binding Assay for human Constitutive Androstane Receptor Antagonism (CAR) (AID 2283344)
# How it was run: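 Single 25 uM duplicate primary screen, with concentration-series follow-up on actives. Cell-free binding format run in antagonist mode, TR-FRET signal taken 1 h post-dose; activity is signal loss relative to DMSO.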
# [9] = biological target: chimpanzee Androgen Receptor (AR), AR (gene 747460) (UniProt O97775); assay: NVS_NR_cAR: NovaScreen (NVS) Nuclear Receptor Binding Assay for chimpanzee Androgen Receptor (AR) (AID 2283346);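 further: radioligand displacement from AR measured by scintillation counting in a cell-free assay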
# How it was run: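 Cell-free radioligand displacement using receptor protein extracted from Sf9/Sf21 cells; bound radioligand measured by scintillation counting 72 hours after chemical dosing. Loss of signal versus DMSO baseline indicates binding; primary screen single-concentration in duplicate at 25 uM, actives followed in concentration series.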
# Chain of human Constitutive Androstane Receptor (CAR), NR1I3 (gene 9970) (Q14994 whole entry, looked up): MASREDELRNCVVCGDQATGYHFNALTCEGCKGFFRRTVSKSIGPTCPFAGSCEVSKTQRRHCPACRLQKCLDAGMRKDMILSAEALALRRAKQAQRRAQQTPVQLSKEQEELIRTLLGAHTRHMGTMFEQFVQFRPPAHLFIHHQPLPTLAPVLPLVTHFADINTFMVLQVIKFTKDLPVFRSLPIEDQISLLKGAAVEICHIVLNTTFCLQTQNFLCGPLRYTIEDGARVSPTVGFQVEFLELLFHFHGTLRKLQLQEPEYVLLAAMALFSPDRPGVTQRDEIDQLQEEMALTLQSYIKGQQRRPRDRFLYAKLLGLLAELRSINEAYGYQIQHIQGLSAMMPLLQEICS
# Chain of Estrogen receptor (Homo sapiens) (P03372 whole entry, looked up, the tested form may be a part): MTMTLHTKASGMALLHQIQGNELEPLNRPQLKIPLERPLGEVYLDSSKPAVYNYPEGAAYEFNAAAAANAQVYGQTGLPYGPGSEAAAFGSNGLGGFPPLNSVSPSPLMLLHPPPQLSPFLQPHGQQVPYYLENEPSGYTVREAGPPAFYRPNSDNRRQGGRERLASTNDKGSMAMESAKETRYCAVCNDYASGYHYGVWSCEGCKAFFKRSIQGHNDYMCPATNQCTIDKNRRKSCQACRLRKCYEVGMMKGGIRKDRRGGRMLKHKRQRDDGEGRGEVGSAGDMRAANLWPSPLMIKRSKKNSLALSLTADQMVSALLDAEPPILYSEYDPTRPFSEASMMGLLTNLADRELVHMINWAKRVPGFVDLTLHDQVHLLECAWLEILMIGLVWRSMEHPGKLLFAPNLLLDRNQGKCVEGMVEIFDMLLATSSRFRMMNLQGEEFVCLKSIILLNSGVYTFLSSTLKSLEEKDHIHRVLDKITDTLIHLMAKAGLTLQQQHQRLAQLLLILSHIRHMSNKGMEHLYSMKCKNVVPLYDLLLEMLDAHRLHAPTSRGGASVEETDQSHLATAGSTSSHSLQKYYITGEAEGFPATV
# Chain of bovine Estrogen Receptor (ER), ESR1 (gene 407238) (P49884 whole entry, looked up): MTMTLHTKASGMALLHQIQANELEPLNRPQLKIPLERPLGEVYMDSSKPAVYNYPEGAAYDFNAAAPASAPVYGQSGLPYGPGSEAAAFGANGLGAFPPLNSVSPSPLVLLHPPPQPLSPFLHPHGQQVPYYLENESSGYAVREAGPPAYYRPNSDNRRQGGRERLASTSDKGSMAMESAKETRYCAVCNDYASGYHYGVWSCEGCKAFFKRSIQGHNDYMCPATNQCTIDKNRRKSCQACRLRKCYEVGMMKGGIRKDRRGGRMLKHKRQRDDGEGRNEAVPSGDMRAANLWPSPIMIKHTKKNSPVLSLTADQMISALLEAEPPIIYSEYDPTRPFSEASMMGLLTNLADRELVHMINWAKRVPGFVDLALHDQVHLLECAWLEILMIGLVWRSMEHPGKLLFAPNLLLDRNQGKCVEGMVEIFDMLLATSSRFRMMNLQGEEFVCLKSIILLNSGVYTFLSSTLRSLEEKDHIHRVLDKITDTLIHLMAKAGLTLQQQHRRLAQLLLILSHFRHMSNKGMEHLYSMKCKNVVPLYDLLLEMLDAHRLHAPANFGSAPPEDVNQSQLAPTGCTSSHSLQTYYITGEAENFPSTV
# Chain of rat Glycine Receptor, Strychnine-sensitive (GlyRStrySens), Glra1 (gene 25674) (P07727 whole entry, looked up): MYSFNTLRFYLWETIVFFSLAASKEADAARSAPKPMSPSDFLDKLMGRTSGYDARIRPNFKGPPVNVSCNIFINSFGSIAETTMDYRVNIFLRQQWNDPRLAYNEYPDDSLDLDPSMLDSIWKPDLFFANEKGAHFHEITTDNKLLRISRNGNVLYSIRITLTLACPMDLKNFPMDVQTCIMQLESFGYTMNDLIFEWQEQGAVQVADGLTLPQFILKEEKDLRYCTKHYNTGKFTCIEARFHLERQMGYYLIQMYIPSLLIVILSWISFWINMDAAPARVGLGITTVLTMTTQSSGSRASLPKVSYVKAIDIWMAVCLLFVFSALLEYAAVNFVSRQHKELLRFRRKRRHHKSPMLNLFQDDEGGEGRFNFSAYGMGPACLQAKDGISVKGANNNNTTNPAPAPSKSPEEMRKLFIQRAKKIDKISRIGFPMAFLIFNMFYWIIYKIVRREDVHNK
# Chain of chimpanzee Androgen Receptor (AR), AR (gene 747460) (O97775 whole entry, looked up): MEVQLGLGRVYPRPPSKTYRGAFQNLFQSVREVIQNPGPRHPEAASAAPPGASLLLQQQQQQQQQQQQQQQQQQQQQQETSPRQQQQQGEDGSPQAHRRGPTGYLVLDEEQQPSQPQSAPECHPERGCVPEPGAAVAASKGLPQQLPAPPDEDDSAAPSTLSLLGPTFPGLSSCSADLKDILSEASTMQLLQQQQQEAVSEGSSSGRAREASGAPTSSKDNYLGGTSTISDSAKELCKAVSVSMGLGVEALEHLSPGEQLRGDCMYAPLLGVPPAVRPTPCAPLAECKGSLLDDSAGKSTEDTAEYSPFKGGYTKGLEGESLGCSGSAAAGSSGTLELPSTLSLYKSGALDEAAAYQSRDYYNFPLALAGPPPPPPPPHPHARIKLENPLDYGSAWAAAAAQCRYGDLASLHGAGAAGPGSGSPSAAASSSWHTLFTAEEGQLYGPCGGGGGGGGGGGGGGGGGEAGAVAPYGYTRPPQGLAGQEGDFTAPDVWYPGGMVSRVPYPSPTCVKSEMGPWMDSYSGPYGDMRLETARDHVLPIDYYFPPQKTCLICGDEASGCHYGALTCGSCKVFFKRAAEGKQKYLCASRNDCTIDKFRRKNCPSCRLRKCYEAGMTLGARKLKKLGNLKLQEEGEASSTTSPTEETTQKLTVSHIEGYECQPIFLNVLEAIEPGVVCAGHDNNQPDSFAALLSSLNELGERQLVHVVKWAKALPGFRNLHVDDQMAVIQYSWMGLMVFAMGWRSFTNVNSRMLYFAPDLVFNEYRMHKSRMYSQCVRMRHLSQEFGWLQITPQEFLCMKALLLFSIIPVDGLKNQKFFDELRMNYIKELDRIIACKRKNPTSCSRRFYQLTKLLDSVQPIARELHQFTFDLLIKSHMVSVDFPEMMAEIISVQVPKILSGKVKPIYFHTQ
# Chain of bovine Gamma-Aminobutyric Acid Type A Receptor Agonist (GABAR Agonist), GABRA1 (gene 780973) (P08219 whole entry, looked up): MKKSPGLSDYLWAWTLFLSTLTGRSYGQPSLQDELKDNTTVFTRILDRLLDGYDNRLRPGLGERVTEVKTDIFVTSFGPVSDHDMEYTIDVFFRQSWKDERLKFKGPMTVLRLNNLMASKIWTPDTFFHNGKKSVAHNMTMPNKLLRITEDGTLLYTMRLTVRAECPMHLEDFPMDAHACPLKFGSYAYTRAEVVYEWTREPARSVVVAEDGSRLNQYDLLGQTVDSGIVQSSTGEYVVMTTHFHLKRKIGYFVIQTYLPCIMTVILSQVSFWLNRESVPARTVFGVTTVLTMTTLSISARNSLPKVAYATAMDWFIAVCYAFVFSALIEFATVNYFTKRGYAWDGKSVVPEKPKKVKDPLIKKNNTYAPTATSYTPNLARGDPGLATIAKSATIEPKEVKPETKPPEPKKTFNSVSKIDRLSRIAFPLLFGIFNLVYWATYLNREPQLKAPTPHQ
smiles,measurement,setting,value
CCCCC(CC)COC(=O)CCCCCCCC(=O)OCC(CC)CCCC (stereo not given),outcome,[1],inactive
O=C1OC(c2ccc(O)cc2)(c2ccc(O)cc2)c2ccccc21,outcome,NCBI gene 100848466,inactive
Cc1ccc(-c2cc(C(F)(F)F)nn2-c2ccc(S(N)(=O)=O)cc2)cc1,outcome,[1],inactive
same,outcome,[2],inactive
CC(C)NCC(O)c1ccc(O)c(O)c1 (stereo not given),outcome,[3],inactive
CN(C)C(=O)NC1(c2ccccc2)CCN(CC[C@@]2(c3ccc(F)c(F)c3)CN(C(=O)c3ccccc3)CCO2)CC1,AC50,[3],0.276 µM (active)
CS(=O)(=O)c1ccc([C@@H](C[C@H]2CCC(=O)C2)C(=O)Nc2cnccn2)cc1Cl,AC50,[3],0.0043 µM (active)
same,outcome,[4],inactive
Cc1c(C)c2c(c(C)c1O)CCC(C)(COc1ccc(CC3SC(=O)NC3=O)cc1)O2 (stereo not given),outcome,[5],inactive
same,outcome,[1],inactive
same,outcome,[2],inactive
same,outcome,[4],inactive
CSc1ccc(Oc2ccc(S(N)(=O)=O)cc2CN(C)C)cc1C,AC50,[5],38.8 µM (active)
same,outcome,[6],inactive
same,AC50,[3],11.7 µM (active)
same,outcome,[2],inactive
same,outcome,[4],inactive
CN(C)CCCN1c2ccccc2Sc2ccc(Cl)cc21,outcome,[5],inactive
same,AC50,[7],25 µM (active)
same,AC50,[3],1.42 µM (active)
COc1ccc(OC(F)(F)F)cc1CN[C@H]1CCCN[C@H]1c1ccccc1,AC50,[3],7.67 µM (active)
same,outcome,[8],inactive
same,outcome,[4],inactive
CC(=O)[C@@]1(O)CC[C@H]2[C@@H]3CCC4=CC(=O)CC[C@]4(C)[C@H]3CC[C@@]21C,AC50,NCBI gene 100848466,0.467 µM (active)
same,AC50,[1],15.4 µM (active)
same,outcome,[1],inactive
same,AC50,[9],0.49 µM (active)
same,outcome,[9],inactive
O=C(N[C@@H](c1ccccc1)[C@@H]1CCCCN1)c1cccc(C(F)(F)F)c1Cl,AC50,[8],25 µM (active)
same,outcome,[4],inactive
N[C@@H](Cc1c[nH]c2ccccc12)C(=O)O,outcome,[5],inactive
CCCCc1nc2cccnc2n1Cc1ccc(-c2ccccc2-c2nnn[nH]2)cc1,outcome,[3],inactive
same,outcome,[4],inactive
CCCCCCCCCC[N+](C)(C)[O-],outcome,[3],inactive
same,outcome,[4],inactive
CC(C)(C)c1ccccc1,outcome,[5],inactive
O=C1NC(=O)C(c2ccccc2)(c2ccccc2)N1,outcome,[8],inactive
CN(C)C(=O)NC1(c2ccccc2)CCN(CCC[C@]2(c3ccc(Cl)c(Cl)c3)CCCN(C(=O)c3ccccc3)C2)CC1,AC50,[3],0.0164 µM (active)
same,outcome,[4],inactive
Cc1cc(Cc2ccc(N)c(C)c2)ccc1N,outcome,[1],inactive
same,AC50,[9],25 µM (active)
CCCCCCCCCCCCCCOS(=O)(=O)O,AC50,NCBI gene 100848466,25 µM (active)
same,outcome,[4],inactive
Cn1cnc2c1c(=O)[nH]c(=O)n2C,outcome,[3],inactive
CCc1nc(N)nc(N)c1-c1ccc(Cl)cc1,AC50,[5],8.29 µM (active)
same,AC50,[6],2.7 µM (active)
same,AC50,[3],2.94 µM (active)
same,outcome,[4],inactive
CC(=O)O[C@]1(C(C)=O)CC[C@H]2[C@@H]3C=C(Cl)C4=CC(=O)[C@@H]5C[C@@H]5[C@]4(C)[C@H]3CC[C@@]21C,outcome,[3],inactive
same,AC50,NCBI gene 100848466,0.0857 µM (active)
CCCCC(CC)CO (stereo not given),outcome,[6],inactive
O=Cc1ccccc1C=O,outcome,[1],inactive
same,AC50,[9],25 µM (active)
same,outcome,[2],inactive
same,outcome,[4],inactive
CCN(CC)CCOc1ccc(C(=C(Cl)c2ccccc2)c2ccccc2)cc1,outcome,[6],inactive
same,AC50,[3],1.82 µM (active)
same,AC50,NCBI gene 100848466,11.6 µM (active)
same,AC50,[8],34 µM (active)
same,AC50,[9],4.82 µM (active)
NC1CCCCC1,outcome,[7],inactive
same,outcome,[4],inactive
O=C1c2c(O)cccc2Cc2cccc(O)c21,AC50,NCBI gene 100848466,42.7 µM (active)
O=[Si]=O,outcome,[1],inactive
CCC(C)N(C)C(=O)c1cc2ccccc2c(-c2ccccc2Cl)n1 (stereo not given),outcome,[1],inactive
